Inconclusive results are not listed. Activity calls are given as the source filed them. Rule for the calls, unless noted: active = hit-call score of the fitted dose curve at least 0.9, where 1 is the maximum; inactive = score below 0.9.
Columns and labels:
[1] = target: Paired box protein Pax-6 (Homo sapiens) (UniProt P26367); test: ATG_Pax6_CIS: Attagene CIS-FACTORIAL HepG2 Assay for human Paired Box 6 (PAX6) (AID 2282956); conditions: HepG2 CIS-FACTORIAL PAX6 reporter transcription, RNA readout; actives raise or lower the signal
How it was run: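 Readout: reporter transcript fluorescence after RT-PCR and capillary electrophoresis. Cells: HepG2, transiently transfected with cis-regulated MRTUs. Exposure 24 h. Gain or loss of signal fitted bidirectionally relative to DMSO.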

[2] = ATG_PXRE_CIS: Attagene CIS-FACTORIAL HepG2 Assay for human Pregnane X Receptor Element (PXRE) (AID 2282957); conditions: HepG2 Attagene CIS-FACTORIAL PXRE reporter, mRNA; actives raise or lower the signal
How it was run: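 Reporter transcripts under endogenous PXR-responsive cis-regulation quantified from total RNA of transfected HepG2 cells 24 h post-dosing, via RT-PCR with fluorescent primer extension and capillary electrophoresis. Gain or loss of signal fitted against DMSO baseline.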

[3] = ATG_PPRE_CIS: Attagene CIS-FACTORIAL HepG2 Assay for human Peroxisome Proliferator-activated Response Element (PPRE) (AID 2282958); conditions: HepG2 PPRE cis-element reporter, Attagene transcription factor profiling; actives raise or lower the signal
How it was run: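 HepG2 cells transiently transfected with multiplexed cis-element reporter units measure endogenous transcription factor activity. After 24 h compound exposure, reporter mRNA is quantified by RT-PCR, 6-FAM labeling, HpaI digestion and capillary electrophoresis; bidirectional fits are made against DMSO baseline.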

[4] = ATG_RORE_CIS: Attagene CIS-FACTORIAL HepG2 Assay for human RAR-related Orphan Receptor Element (RORE) (AID 2282959); conditions: HepG2 Attagene cis-factorial RORE reporter, mRNA; actives raise or lower the signal
How it was run: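 HepG2 cells transiently transfected with multiple cis-element reporter transcription units, exposed to chemical for 24 h. Reporter mRNA quantified by RT-PCR, 6-FAM primer-extension labeling, HpaI digestion and capillary electrophoresis; bidirectional fit versus DMSO baseline.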

[5] = ATG_Sox_CIS: Attagene CIS-FACTORIAL HepG2 Assay for human SRY-box transcription factor (SOX) (AID 2282960); conditions: HepG2 Attagene cis-factorial SOX reporter, mRNA; actives raise or lower the signal
How it was run: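 HepG2 cells transiently transfected with cis-element-driven multiple reporter transcription units, dosed 24 h; reporter mRNA measured by RT-PCR, FAM labelling, HpaI digestion and capillary electrophoresis. Bidirectional fit versus DMSO baseline.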

[6] = target: Transcription factor Sp1 (Homo sapiens) (UniProt P08047); test: ATG_Sp1_CIS: Attagene CIS-FACTORIAL HepG2 Assay for human Specificity Protein 1 (Sp1) (AID 2282961); conditions: HepG2 Sp1 cis-reporter transcription, actives raise or lower the signal
How it was run: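 HepG2 cells transiently transfected with multiple reporter transcription units driven by cis-regulatory elements; Sp1-responsive reporter mRNA measured 24 h after dosing by RT-PCR and capillary electrophoresis fluorescence, fitted bidirectionally against DMSO baseline.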

[7] = ATG_SREBP_CIS: Attagene CIS-FACTORIAL HepG2 Assay for human Sterol Regulatory Element Binding (SREBP) (AID 2282962); conditions: HepG2 Attagene cis-factorial SREBP reporter, mRNA; actives raise or lower the signal
How it was run: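 Readout: fluorescent reporter-transcript peaks resolved by capillary electrophoresis after RT-PCR. Cells were human HepG2 carrying transfected cis-promoter reporter constructs, dosed for 24 h. Gain or loss of signal was fitted against DMSO controls.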

[8] = target: Signal transducer and activator of transcription 3 (Homo sapiens) (UniProt P40763); test: ATG_STAT3_CIS: Attagene CIS-FACTORIAL HepG2 Assay for human Signal Transducer and Activator of Transcription 3 (STAT3) (AID 2282963); conditions: HepG2, Attagene cis-factorial STAT3 reporter transcription; actives raise or lower the signal
How it was run: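 Fluorescence intensity of 6-FAM-labelled reporter fragments, separated by capillary electrophoresis after RT-PCR, gave the signal. Cells were HepG2 transfected with cis-element reporter units and treated 24 h; fitting was bidirectional relative to DMSO.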

[9] = ATG_TA_CIS: Attagene CIS-FACTORIAL HepG2 Assay for human TA Basal Promoter (AID 2282964); conditions: HepG2 Attagene CIS-factorial TA basal promoter reporter; actives raise or lower the signal
How it was run: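 Transfected HepG2, 24 h compound exposure; RNA → RT-PCR → FAM primer extension → HpaI cut → CE fluorescence. Gain/loss-of-signal fitted against DMSO negative control. Background-control readout.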

[10] = ATG_TCF_b_cat_CIS: Attagene CIS-FACTORIAL HepG2 Assay for human T-Cell-Factor with beta-catenin (TCF/b-cat) (AID 2282965); conditions: HepG2 TCF/beta-catenin cis-reporter transcription, actives raise or lower the signal
How it was run: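 HepG2, transient MRTU transfection, cis-element-driven reporters (endogenous TFs). 24 h compound exposure. Readout: reporter mRNA by RT-PCR + 6-FAM primer extension, HpaI digest, capillary electrophoresis. Gain/loss fit vs DMSO baseline.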

[11] = ATG_TAL_CIS: Attagene CIS-FACTORIAL HepG2 Assay for human TAL Basal Promoter (AID 2282966); conditions: HepG2 Attagene cis-factorial TAL promoter reporter; actives raise or lower the signal;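 note: background control endpoint measuring basal TAL promoter reporter mRNA not a specific factor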
How it was run: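 Background-control endpoint: basal TAL promoter reporter transcripts in transiently transfected HepG2, measured 24 h after dosing. Read-out by RT-PCR with fluorescent primer extension and capillary electrophoresis; gain or loss of signal fitted relative to DMSO.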

[12] = ATG_TGFb_CIS: Attagene CIS-FACTORIAL HepG2 Assay for human Transforming Growth Factor (TGF) (AID 2282967); conditions: HepG2 Attagene CIS TGFb reporter, mRNA transcription; actives raise or lower the signal
How it was run: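 Readout: fluorescently labeled reporter cDNA fragments resolved by capillary electrophoresis after RT-PCR. Transfected HepG2 cells dosed for 24 h; endogenous TF activity at TGFB1-linked cis element; gain or loss fitted relative to DMSO.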

[13] = target: Nuclear receptor subfamily 1 group I member 3 (Homo sapiens) (UniProt Q14994); test: ATG_CAR_TRANS: Attagene TRANS-FACTORIAL HepG2 Assay for human Constitutive Androstane Receptor (CAR) (AID 2282969; active = hit-call score of the fitted dose curve at least 0.9, where 1 is the maximum;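 note: activators raise reporter mRNA above DMSO so AC50 marks induction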); conditions: HepG2 Attagene TRANS-FACTORIAL CAR reporter
How it was run: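 Transiently transfected HepG2, multiplex TRANS reporters (CAR-Gal4 chimera driving GAL4-UAS reporter). 24 h dosing. Readout: reporter transcript by RT-PCR + capillary electrophoresis, fluorescence intensity; positive direction vs DMSO.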

[14] = target: X-box-binding protein 1 (Homo sapiens) (UniProt P17861); test: ATG_Xbp1_CIS: Attagene CIS-FACTORIAL HepG2 Assay for human X-box Binding Protein 1 (XBP1) (AID 2282972); conditions: HepG2 XBP1 cis-element reporter, Attagene multiplex; actives raise or lower the signal
How it was run: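 Read-out: fluorescent reporter mRNA fragments resolved by capillary electrophoresis after RT-PCR. Human HepG2 liver cells carried transfected cis-promoter reporter units and were exposed to chemicals for 24 hours. Gain or loss of signal fitted relative to DMSO baseline.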

[15] = ATG_M_19_TRANS: Attagene TRANS-FACTORIAL HepG2 Assay for M19 Transcription Factor (Internal Marker) (AID 2282974; active = hit-call score of the fitted dose curve at least 0.9, where 1 is the maximum); conditions: HepG2 Attagene TRANS-FACTORIAL M19 internal marker reporter
How it was run: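 HepG2 cells transiently transfected with multiple GAL4-UAS reporter transcription units were exposed to chemicals for 24 h. Reporter mRNA was read by RT-PCR, 6-FAM primer extension, HpaI digestion and capillary electrophoresis; gain of signal fitted relative to DMSO.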

[16] = ATG_VDRE_CIS: Attagene CIS-FACTORIAL HepG2 Assay for human Vitamin D Receptor Element (VDRE) (AID 2282968); conditions: HepG2 VDRE cis-reporter transcription, actives raise or lower the signal
How it was run: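 Compounds were applied for 24 h to HepG2 cells transfected with promoter-regulated reporter units. Total RNA was reverse-transcribed, and reporter amplicons were fluorescently labelled and sized by capillary electrophoresis.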

[17] = target: Estrogen-related receptor gamma (Homo sapiens) (UniProt P62508); test: ATG_ERRg_TRANS: Attagene TRANS-FACTORIAL HepG2 Assay for human Estrogen-Related Receptor gamma (ERRg) (AID 2282977; active = hit-call score of the fitted dose curve at least 0.9, where 1 is the maximum;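 note: hits increase reporter signal over DMSO so potencies reflect activators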); conditions: HepG2 Attagene TRANS reporter, ERRg transactivation
How it was run: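 Induction of reporter transcripts through a chimeric NR-Gal4 protein is quantified in transfected human HepG2 liver cells after 24 h chemical exposure, using RT-PCR with capillary electrophoresis detection and DMSO as baseline.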

[18] = target: Steroid hormone receptor ERR1 (Homo sapiens) (UniProt P11474); test: ATG_ERRa_TRANS: Attagene TRANS-FACTORIAL HepG2 Assay for human Estrogen-Related Receptor alpha (ERRa) (AID 2282971; active = hit-call score of the fitted dose curve at least 0.9, where 1 is the maximum); conditions: HepG2 Attagene TRANS reporter, ERRa transactivation
How it was run: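 Reporter transcripts from ERRa-Gal4 chimera activity measured in transiently transfected human HepG2 cells 24 hours after dosing, using RT-PCR with 6-FAM primer extension, HpaI digestion and capillary electrophoresis; DMSO is baseline.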

[19] = ATG_GAL4_TRANS: Attagene TRANS-FACTORIAL HepG2 Assay for GAL4 (Internal Marker) (AID 2282976; active = hit-call score of the fitted dose curve at least 0.9, where 1 is the maximum); conditions: HepG2 Attagene TRANS GAL4 internal marker reporter
How it was run: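 In transfected human HepG2 liver cells dosed 24 h, GAL4 reporter mRNA serves as a baseline marker. Detection by RT-PCR with fluorescent capillary electrophoresis, activity fitted upward relative to DMSO.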

[20] = target: Glucocorticoid receptor (Homo sapiens) (UniProt P04150); test: ATG_GR_TRANS: Attagene TRANS-FACTORIAL HepG2 Assay for human Glucocorticoid Receptor (GR) (AID 2282978; active = hit-call score of the fitted dose curve at least 0.9, where 1 is the maximum;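 note: activators score as hits since higher reporter transcript over DMSO is fitted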); conditions: HepG2 Attagene TRANS GR reporter, mRNA transcription
How it was run: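 HepG2 cells transiently transfected with multiplexed reporter units in which chimeric NR-GAL4 proteins drive GAL4-UAS reporters; 24 h compound exposure. Reporter mRNA measured by RT-PCR, 6-FAM labelling, HpaI digestion and capillary electrophoresis; gain-of-signal fitted versus DMSO.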

Chain of X-box-binding protein 1 (Homo sapiens) (P17861 whole entry, looked up, the tested form may be a part): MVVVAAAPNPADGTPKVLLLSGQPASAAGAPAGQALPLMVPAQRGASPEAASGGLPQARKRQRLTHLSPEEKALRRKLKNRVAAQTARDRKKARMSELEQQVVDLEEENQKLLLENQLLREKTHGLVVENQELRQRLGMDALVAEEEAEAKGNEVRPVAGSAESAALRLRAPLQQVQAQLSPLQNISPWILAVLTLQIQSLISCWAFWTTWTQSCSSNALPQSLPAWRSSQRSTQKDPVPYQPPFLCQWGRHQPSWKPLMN
Chain of Glucocorticoid receptor (Homo sapiens) (P04150 whole entry, looked up, the tested form may be a part): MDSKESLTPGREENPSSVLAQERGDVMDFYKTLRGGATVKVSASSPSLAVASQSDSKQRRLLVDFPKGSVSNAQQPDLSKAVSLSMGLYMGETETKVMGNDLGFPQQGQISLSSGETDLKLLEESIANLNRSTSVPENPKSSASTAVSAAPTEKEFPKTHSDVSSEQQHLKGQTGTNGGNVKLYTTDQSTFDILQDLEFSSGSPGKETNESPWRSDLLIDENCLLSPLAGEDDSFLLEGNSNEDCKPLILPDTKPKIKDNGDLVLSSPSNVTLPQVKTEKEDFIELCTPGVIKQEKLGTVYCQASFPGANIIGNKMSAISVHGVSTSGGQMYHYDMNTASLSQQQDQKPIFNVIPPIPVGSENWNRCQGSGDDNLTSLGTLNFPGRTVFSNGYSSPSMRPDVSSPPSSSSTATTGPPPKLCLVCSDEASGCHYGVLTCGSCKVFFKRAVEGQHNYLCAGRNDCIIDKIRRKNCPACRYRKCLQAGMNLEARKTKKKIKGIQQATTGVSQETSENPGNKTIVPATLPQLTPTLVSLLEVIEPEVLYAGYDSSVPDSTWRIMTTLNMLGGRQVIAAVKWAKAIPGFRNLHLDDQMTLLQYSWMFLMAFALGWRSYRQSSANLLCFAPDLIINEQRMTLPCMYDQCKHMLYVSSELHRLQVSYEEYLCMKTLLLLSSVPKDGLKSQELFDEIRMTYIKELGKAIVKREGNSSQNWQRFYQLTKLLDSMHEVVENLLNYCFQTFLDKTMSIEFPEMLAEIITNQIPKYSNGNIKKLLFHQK
Chain of Paired box protein Pax-6 (Homo sapiens) (P26367 whole entry, looked up): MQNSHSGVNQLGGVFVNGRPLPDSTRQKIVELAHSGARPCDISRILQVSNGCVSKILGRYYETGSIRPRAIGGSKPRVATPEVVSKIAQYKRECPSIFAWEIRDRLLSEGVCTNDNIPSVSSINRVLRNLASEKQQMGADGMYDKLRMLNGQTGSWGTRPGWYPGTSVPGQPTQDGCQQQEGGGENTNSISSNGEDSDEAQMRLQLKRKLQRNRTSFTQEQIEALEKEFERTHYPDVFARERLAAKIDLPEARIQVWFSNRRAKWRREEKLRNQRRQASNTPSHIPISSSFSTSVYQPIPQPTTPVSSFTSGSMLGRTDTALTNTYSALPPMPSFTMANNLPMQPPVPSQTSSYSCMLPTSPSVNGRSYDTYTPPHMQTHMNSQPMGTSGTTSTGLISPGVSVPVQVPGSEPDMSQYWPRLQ
Chain of Estrogen-related receptor gamma (Homo sapiens) (P62508 whole entry, looked up, the tested form may be a part): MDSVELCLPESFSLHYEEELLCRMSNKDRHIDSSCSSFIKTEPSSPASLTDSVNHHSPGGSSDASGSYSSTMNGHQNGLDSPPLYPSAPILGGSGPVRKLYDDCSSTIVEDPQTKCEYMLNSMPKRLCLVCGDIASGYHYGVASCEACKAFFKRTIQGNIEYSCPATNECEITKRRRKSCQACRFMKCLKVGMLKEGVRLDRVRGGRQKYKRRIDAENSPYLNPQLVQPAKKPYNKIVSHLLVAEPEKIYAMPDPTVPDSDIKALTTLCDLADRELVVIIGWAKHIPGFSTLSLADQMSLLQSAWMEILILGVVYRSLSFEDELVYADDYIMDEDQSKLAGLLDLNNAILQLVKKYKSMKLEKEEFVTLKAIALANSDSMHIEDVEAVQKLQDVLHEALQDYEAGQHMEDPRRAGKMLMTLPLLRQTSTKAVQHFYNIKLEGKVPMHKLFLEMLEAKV
Chain of Signal transducer and activator of transcription 3 (Homo sapiens) (P40763 whole entry, looked up, the tested form may be a part): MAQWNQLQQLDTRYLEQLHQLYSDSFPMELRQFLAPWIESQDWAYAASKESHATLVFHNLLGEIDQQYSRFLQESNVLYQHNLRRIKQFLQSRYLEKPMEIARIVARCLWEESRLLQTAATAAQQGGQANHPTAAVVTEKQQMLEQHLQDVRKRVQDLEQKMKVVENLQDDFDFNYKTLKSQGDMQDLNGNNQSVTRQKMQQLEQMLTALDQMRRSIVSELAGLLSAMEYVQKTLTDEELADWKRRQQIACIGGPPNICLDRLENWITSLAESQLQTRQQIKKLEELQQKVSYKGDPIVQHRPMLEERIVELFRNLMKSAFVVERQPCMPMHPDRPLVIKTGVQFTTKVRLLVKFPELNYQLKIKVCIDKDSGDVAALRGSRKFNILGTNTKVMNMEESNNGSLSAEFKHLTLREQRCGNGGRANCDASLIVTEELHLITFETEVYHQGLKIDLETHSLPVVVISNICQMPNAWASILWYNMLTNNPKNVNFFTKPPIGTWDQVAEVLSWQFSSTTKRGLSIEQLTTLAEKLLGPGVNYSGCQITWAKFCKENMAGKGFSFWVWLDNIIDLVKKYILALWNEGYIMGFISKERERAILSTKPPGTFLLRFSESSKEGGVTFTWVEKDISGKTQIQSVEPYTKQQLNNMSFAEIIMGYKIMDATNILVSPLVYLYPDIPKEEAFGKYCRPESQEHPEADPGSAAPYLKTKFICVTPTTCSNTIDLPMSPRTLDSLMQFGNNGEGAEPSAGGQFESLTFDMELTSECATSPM
Chain of Transcription factor Sp1 (Homo sapiens) (P08047 whole entry, looked up): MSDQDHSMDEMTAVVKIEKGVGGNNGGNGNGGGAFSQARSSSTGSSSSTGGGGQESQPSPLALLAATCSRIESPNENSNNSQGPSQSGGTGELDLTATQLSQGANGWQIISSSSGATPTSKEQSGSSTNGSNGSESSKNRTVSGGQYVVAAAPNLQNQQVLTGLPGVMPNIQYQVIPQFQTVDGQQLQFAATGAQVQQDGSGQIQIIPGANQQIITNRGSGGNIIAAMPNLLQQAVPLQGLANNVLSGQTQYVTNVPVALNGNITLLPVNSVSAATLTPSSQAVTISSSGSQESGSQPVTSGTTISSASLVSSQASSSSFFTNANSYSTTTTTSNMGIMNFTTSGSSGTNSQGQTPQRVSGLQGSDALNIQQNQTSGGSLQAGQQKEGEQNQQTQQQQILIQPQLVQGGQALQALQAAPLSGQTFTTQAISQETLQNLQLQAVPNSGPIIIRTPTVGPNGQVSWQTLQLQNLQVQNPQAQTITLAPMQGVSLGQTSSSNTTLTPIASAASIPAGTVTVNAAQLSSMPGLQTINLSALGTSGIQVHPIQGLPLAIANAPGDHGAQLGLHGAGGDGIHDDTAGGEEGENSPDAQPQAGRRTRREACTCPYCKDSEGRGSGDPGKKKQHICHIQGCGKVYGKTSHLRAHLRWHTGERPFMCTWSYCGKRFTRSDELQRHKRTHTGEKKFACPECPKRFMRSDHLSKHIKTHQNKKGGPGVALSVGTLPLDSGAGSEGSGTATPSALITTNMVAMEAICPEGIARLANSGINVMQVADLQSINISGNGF
Chain of Steroid hormone receptor ERR1 (Homo sapiens) (P11474 whole entry, looked up, the tested form may be a part): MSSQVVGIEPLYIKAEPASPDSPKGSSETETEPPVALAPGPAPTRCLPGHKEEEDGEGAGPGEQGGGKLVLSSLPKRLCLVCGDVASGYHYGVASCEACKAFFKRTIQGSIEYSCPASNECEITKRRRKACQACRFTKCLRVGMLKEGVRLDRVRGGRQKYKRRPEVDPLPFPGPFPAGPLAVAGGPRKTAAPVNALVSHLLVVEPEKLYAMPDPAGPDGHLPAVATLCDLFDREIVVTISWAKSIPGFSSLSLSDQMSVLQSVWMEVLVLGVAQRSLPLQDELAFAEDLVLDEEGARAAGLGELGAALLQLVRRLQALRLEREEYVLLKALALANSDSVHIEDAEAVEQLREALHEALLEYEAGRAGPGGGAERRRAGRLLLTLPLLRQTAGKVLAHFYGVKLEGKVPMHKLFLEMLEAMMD
Chain of Nuclear receptor subfamily 1 group I member 3 (Homo sapiens) (Q14994 whole entry, looked up, the tested form may be a part): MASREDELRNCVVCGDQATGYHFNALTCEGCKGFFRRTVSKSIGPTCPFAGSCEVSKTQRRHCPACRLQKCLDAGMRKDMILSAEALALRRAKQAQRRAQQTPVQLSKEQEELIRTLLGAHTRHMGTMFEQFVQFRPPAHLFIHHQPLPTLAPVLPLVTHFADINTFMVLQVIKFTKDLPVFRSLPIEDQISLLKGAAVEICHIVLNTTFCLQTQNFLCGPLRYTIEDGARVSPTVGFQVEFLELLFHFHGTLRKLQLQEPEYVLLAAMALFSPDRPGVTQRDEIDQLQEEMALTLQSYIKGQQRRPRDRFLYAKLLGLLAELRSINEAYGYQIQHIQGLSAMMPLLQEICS

CCCCCCC(=O)c1ccccc1
outcome [1]: inactive
AC50 [2]: 43.2 µM (active)
outcome [3]: inactive
outcome [4]: inactive
outcome [5]: inactive
outcome [6]: inactive
outcome [7]: inactive
outcome [8]: inactive
outcome [9]: inactive
outcome [10]: inactive
outcome [11]: inactive
outcome [12]: inactive
outcome [13]: inactive
outcome [14]: inactive
outcome [15]: inactive

COc1cc([C@@H]2c3cc4c(cc3[C@@H](O[C@@H]3O[C@@H]5CO[C@@H](C)O[C@H]5[C@H](O)[C@H]3O)[C@H]3COC(=O)[C@H]23)OCO4)cc(OC)c1O
outcome [1]: inactive
AC50 [2]: 35.2 µM (active)
outcome [3]: inactive
outcome [4]: inactive
outcome [5]: inactive
outcome [6]: inactive
outcome [7]: inactive
outcome [8]: inactive
outcome [9]: inactive
outcome [10]: inactive
outcome [12]: inactive
outcome [16]: inactive
outcome [14]: inactive
outcome [15]: inactive
outcome [17]: inactive

FC(F)(F)COCC(F)(F)F
outcome [1]: inactive
outcome [2]: inactive
outcome [3]: inactive
outcome [4]: inactive
outcome [5]: inactive
outcome [6]: inactive
outcome [7]: inactive
outcome [8]: inactive
outcome [9]: inactive
outcome [10]: inactive
outcome [11]: inactive
outcome [12]: inactive
outcome [18]: inactive
outcome [14]: inactive
outcome [15]: inactive
outcome [19]: inactive
outcome [20]: inactive

[Cl][Au]([Cl])[Cl]
outcome [1]: inactive
outcome [2]: inactive
outcome [3]: inactive
outcome [4]: inactive
outcome [5]: inactive
outcome [6]: inactive
outcome [7]: inactive
outcome [8]: inactive
outcome [9]: inactive
outcome [10]: inactive
outcome [11]: inactive
outcome [12]: inactive
outcome [16]: inactive
outcome [14]: inactive
outcome [17]: inactive

CCc1cc(Cc2cc(CC)cc(C(C)(C)C)c2O)c(O)c(C(C)(C)C)c1
AC50 [1]: 16.6 µM (active)
AC50 [2]: 0.0355 µM (active)
AC50 [3]: 11.1 µM (active)
AC50 [4]: 18.1 µM (active)
outcome [5]: inactive
AC50 [6]: 11.1 µM (active)
outcome [7]: inactive
outcome [8]: inactive
AC50 [9]: 11.1 µM (active)
outcome [10]: inactive
outcome [11]: inactive
outcome [12]: inactive
AC50 [16]: 4.77 µM (active)
AC50 [14]: 16.9 µM (active)
outcome [17]: inactive
outcome [20]: inactive

C=CCN(CC=C)CC=C
outcome [1]: inactive
outcome [2]: inactive
outcome [3]: inactive
outcome [4]: inactive
outcome [5]: inactive
outcome [6]: inactive
outcome [7]: inactive
outcome [8]: inactive
outcome [9]: inactive
outcome [10]: inactive
outcome [11]: inactive
outcome [12]: inactive
outcome [16]: inactive
outcome [14]: inactive
outcome [19]: inactive
outcome [20]: inactive

Cc1ccc(-c2ccccc2)cc1
outcome [1]: inactive
AC50 [2]: 27.3 µM (active)
outcome [3]: inactive
outcome [4]: inactive
outcome [5]: inactive
outcome [6]: inactive
outcome [7]: inactive
outcome [8]: inactive
outcome [9]: inactive
outcome [10]: inactive
outcome [11]: inactive
outcome [12]: inactive
outcome [14]: inactive

CC(C)CCCCCCCCCCCCCCC(=O)O
outcome [1]: inactive
outcome [2]: inactive
outcome [3]: inactive
outcome [4]: inactive
outcome [5]: inactive
outcome [6]: inactive
outcome [7]: inactive
outcome [8]: inactive
outcome [9]: inactive
outcome [10]: inactive
outcome [11]: inactive
AC50 [12]: 177 µM (active)
outcome [14]: inactive
outcome [20]: inactive

— PubChem BioAssay (EPA / NIEHS)
